PAX8 reporter – inhibitors of PAX8-driven TPO luciferase reporter, primary screen, RMG-I cells, single concentration. SteadyGlo, 24 h. inhibition, % at 12.6 µM. 360,000 compounds, 1.2% hits. AID 652154, 2013;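 active = mean replicate inhibition at least 60% with every replicate also reaching 60%; inconclusive = only one of the two criteria is met; inactive = mean below 60% and not all replicates reaching 60%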;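 also: luciferase light reporting Pax8 driven TPO promoter activity; plate controls were median of neutral control wells for no effect and mitoxantrone controls for full effect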
EBV LMP1 NFkB – EBV LMP1-driven NF-kappaB luciferase reporter inhibitors, primary screen, cell-based, luminescence, single point; LMP1-induced NF-kappaB luciferase reporter cells; inhibition, % at 12.5 µM; 350,000 compounds, 0.69% hits; in the data active = inhibition above about 41%; inconclusive = no clear call, values can overlap the other calls;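 also: 0% = neutral control wells and 100% = reference inhibitor control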
TROY NFkB inh – inhibitors of TROY-driven NF-kB signaling, primary screen, Q293 LMP1-TROYcd cells, NF-kB luciferase, uHTS; 360,000 compounds, 0.98% hits; inhibition, % at 10 µM; Q293 LMP1-TROYcd NF-kB luciferase reporter, 4 h;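 active = compounds whose plate-normalised and pattern-corrected inhibition of the luciferase reporter signal at the single screening dose is 50% or more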
LGR2 inh – inhibitors of bursicon-induced LGR2 CRE-luciferase signal, primary screen, cell-based, HEK293, CRE-luciferase reporter, bursicon stimulation; Drosophila bursicon receptor LGR2 (rickets); bursicon-stimulated, 4 h; inhibition, % at 9.99 µM; 380,000 compounds, 0.35% hits; AID 720647, 2013;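 active = drop in luminescence signal, shown as inhibition above about 50% in the replicate tests, limit read from the data, passing the limit was not always enough; inconclusive = probably only some replicates passing the limit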;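 also: agonist challenge used bursicon conditioned medium at about half maximal strength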
TWEAK-Fn14 inh – inhibitors of TWEAK-Fn14 signaling, primary screen, luciferase reporter cells, uHTS. TWEAK-stimulated Fn14 reporter cells, luciferase luminescence, 8 h. inhibition, % at 10 µM. 360,000 compounds, 2% hits; in the data active = inhibition above about 50%
EWS-Fli block – EWS/Fli-driven NR0B1 reporter inhibitors, primary screen, A673 cells, NR0B1 luciferase, luminescence, MLPCN library | viability-normalised | inhibition, % at 12.6 µM | 350,000 compounds, 0.67% hits | AID 651661, 2012;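 active = mean inhibition of at least 50% after viability correction, with every replicate also passing that limit; inconclusive = mean reaches 50% but only one of two replicates passes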;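 also: firefly luciferase signal divided by Alamar Blue viability fluorescence both relative to DMSO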
The depositor's hits bear a star; ? = inconclusive; · = no result shown. Most compounds without a hit are left out; they make up all but 3.1% or so of the library.

SMILES	PAX8 reporter	EBV LMP1 NFkB	TROY NFkB inh	LGR2 inh	TWEAK-Fn14 inh	EWS-Fli block
COc1ccc(CN(C)C[C@@H]2OCCCC[C@H](C)Oc3ccc(NC(=O)Nc4ccc(C(F)(F)F)cc4)cc3C(=O)N([C@@H](C)CO)C[C@@H]2C)cc1	-26	·	·	·	·	83*
CC1(C(=O)NCc2ccccc2)Cc2c(-c3ccc4c(c3)OCO4)ccnc2O1 (stereo unspecified)	45	·	7	7	-20	37
Oc1ccc(Nc2nc(N3CCCC3)c3ccccc3n2)cc1	·	-12	-23	76*	-150	·
CCC(=O)NC(c1ccc(OC)cc1)c1cc(Cl)c2cccnc2c1O (stereo unspecified)	29	38	-13	10	9	-13
Oc1cccc(C(Nc2nccs2)c2ccc3cccnc3c2O)c1 (stereo unspecified)	75*	51*	12	36	12	14
O=C(c1ccccc1F)N1C[C@@H]2[C@H](c3ccccc31)[C@@H](CO)N2C(=O)c1ccncc1	-9	·	·	3	·	-7
O=C(C[C@H]1C[C@H]2c3cc(NC(=O)NC4CCCC4)ccc3O[C@H]2[C@@H](CO)O1)NCCN1CCCCC1	-21	·	·	2	·	-6
COc1ccc(-c2cc(C(=O)O)c(C)o2)cc1OC	19	7	59*	·	98*	·
C[C@H]1CN([C@@H](C)CO)C(=O)c2cccc(NC(=O)c3cnccn3)c2O[C@@H]1CN(C)Cc1ccccc1	3	·	·	15	·	-2
O=C(N[C@H]1CC[C@@H](CC(=O)N2CCc3ccccc3C2)O[C@H]1CO)C1CC1	-1	·	·	6	·	3
CC(=O)Nc1ccc(OCCCNC(=O)c2c(-c3ccccc3)noc2C)cc1	4	58*	2	-5	4	-3
Cc1cc(NCc2ccccc2)n2ncc(-c3ccccc3)c2n1	-149	-141	14	-111	17	-66
O=C(Nc1ccc2c(c1)OCCO2)c1cnc2ccccn2c1=O	·	28	-20	·	70*	·
CC(=O)Nc1cc([N+](=O)[O-])ccc1N1CCOCC1	-1	-3	-10	9	-1	-16
Nc1c(Cl)ncnc1N/N=C/c1ccc2ccccc2n1	1	27	-19	-20	-33	-8
CCOC(=O)C1CCN(C(=O)COc2cc(C)c(Br)cc2C)CC1	·	8	·	·	91*	·
NC(=O)CSc1nc2cc3c(cc2c(=O)n1CCCC(=O)NCc1ccc2c(c1)OCO2)OCO3	·	45*	18	·	12	·
CC(=O)Nc1ccc(Nc2nc(-c3c(C)nc4ccccn34)cs2)cc1	39	·	7	4	13	57*
COc1ccc(-c2csc(-c3ccccc3)n2)c(OC)c1	-213	-109	-11	-34	56*	-33
Cc1ccccc1N(C(=O)c1snc(C(N)=O)c1N)C(C(=O)NC1CCCCC1)c1ccc(O)cc1 (stereo unspecified)	36	41*	-7	9	39	30
COc1ccc(-c2ccc3oc(-c4ccsc4)cc(=O)c3c2)cn1	-169	-33	63*	-24	-25	-95
Nc1c(-c2ccccc2)cnn1-c1ccc(C(=O)O)cc1	·	-24	-29	-48	54*	·
C[C@H](CO)N1C[C@H](C)[C@H](CN(C)Cc2ccc(C(F)(F)F)cc2)Oc2ccc(NC(=O)CCN3CCOCC3)cc2C1=O	-3	·	·	18	·	·
COC(=O)[C@@H]1[C@@H](CO)[C@@H]2Cn3c(ccc(-c4ccncc4)c3=O)[C@@H]2N1CC1CCCC1	·	·	·	4	·	-4
Cc1ccc2oc(-c3cccc(N)c3)nc2c1	-27	-16	3	-2	51*	27
SMILES	PAX8 reporter	EBV LMP1 NFkB	TROY NFkB inh	LGR2 inh	TWEAK-Fn14 inh	EWS-Fli block
O=C1C(Cl)=C(NC(=O)c2ccccc2)C(=O)C(Cl)=C1NC(=O)c1ccccc1	80*	-1	10	0	24	30
CNC[C@@H]1OCCCC[C@@H](C)Oc2ccc(NC(=O)Nc3ccc(C(F)(F)F)cc3)cc2C(=O)N([C@@H](C)CO)C[C@H]1C	15	·	·	-21	·	4
O=C(Cc1ccccc1)NNc1ccc2ccccc2c1	-2	-19	51*	6	32	7
Nc1c(S(=O)(=O)c2cccs2)c2nc3ccccc3nc2n1/N=C/c1cccc(O)c1	·	-3	35	·	81*	·
C[C@H]1CN([C@@H](C)CO)C(=O)Cc2cc(NS(C)(=O)=O)ccc2O[C@H]1CN(C)S(=O)(=O)c1ccc(F)cc1	11	·	·	-18	·	-9
CC=Cc1ccc2n(c1=O)C[C@@H]1[C@@H](CO)[C@H](C(=O)N3CCCCC3)[C@H]2N1C(=O)C1CC1 (mixture of isomers)	·	·	·	2	·	1
C[C@H]1CN([C@@H](C)CO)C(=O)Cc2cc(NS(=O)(=O)c3ccc(Cl)cc3)ccc2O[C@@H]1CN(C)S(=O)(=O)c1cn(C)cn1	·	·	·	13	·	-8
CO[C@H]1CN(C)C(=O)c2ccc(NC(C)=O)cc2OC[C@@H](C)N(C(=O)C2CCOCC2)C[C@H]1C	·	·	·	9	·	3
O=C(c1ccc(Br)c([N+](=O)[O-])c1)N1CCN(Cc2ccccc2)CC1	2	-2	11	0	3	19
Cc1cc(C(=O)CSc2nnc(-c3cccs3)o2)c(C)n1-c1ccccc1	18	58*	-42	·	2	·
CCNC(=O)[C@@H]1[C@@H](CO)[C@@H]2Cn3c(cccc3=O)[C@H]1N2C(=O)c1ccc(F)cc1	-10	·	·	5	·	·
Cc1cc(O)c2c(-c3ccccc3)cc(=O)oc2c1	-9	-1	-19	·	16	·
NS(=O)(=O)c1ccc(CCNc2ccn3nc(-c4cccc(C(F)(F)F)c4)cc3n2)cc1	-30	·	66*	10	80*	-11
Cc1c(C(=O)Nc2cnccn2)oc2ccccc12	·	-19	-52	-48	-1	-10
O=C(O)c1cccc(S(=O)(=O)Nc2ccc([N+](=O)[O-])cc2O)c1	-12	-2	18	3	-4	0
Cc1ccc(S(=O)(=O)N2c3ccccc3-c3c(ssc3=S)C2(C)C)cc1	-9	58*	12	·	37	-2
O=C(CCN1C(=O)/C(=C/c2cccs2)SC1=S)N1CCCCC1	69*	6	2	7	39	11
COc1ccc(NC(=O)N(C)C[C@@H]2OCCCC[C@@H](C)Oc3ccc(NC(=O)CCCN(C)C)cc3C(=O)N([C@@H](C)CO)C[C@H]2C)cc1	13	·	·	-3	·	-2
C[C@H](O)C#Cc1ccc([C@H]2[C@H](CO)N3CCCCN(C(=O)Nc4ccccc4)C[C@@H]23)cc1	19	·	·	2	·	-7
COc1cc(/C=C(\C#N)c2ccccn2)cc(OC)c1O	22	-10	-3	-9	9	8
